# Assay outcomes as filed in PubChem BioAssay.
# An excerpt weighted towards active compounds, which were near 4.8% of everything screened.
# SMARCA2 activ = increases SMARCA2 function in MMTV reporter cells; MG213 cells, MMTV-luciferase reporter, dexamethasone, overnight; activation, % at 9.1 µM; hit rate 1% among 370,000; in the data active = activation above about 7.8%;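 note: 0% = vehicle wells and 100% = reference activator wells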
# hgDAF-12 ag = agonists of H. glycines DAF-12 nuclear receptor. HEK293 GAL4-hgDAF12 UAS-luciferase reporter, agonist luminescence; normalized to butyrate control. activation, % at 6.8 µM. hit rate 1.8% among 370,000;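 active = activation above a cutoff set at the mean of all screened compounds plus 3 SD, cut at about 10% in these data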;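 note: 0% = DMSO wells and 100% = sodium butyrate wells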
# hcDAF-12 act = activators of H. contortus DAF-12 nuclear receptor | AID 652067 | HEK293 hcDAF-12 lit1-tk-luc reporter, luminescence; 0% DMSO, 100% Δ7-dafachronic acid | activation, % at 6.8 µM | hit rate 1.4% among 370,000;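 active = activation above the mean of all tested compounds plus 3 SD, cut at about 5.5% in these data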;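 note: 100% = response to 3 µM Δ7-dafachronic acid high control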
# DAX1 inh-1 = inhibits human nuclear receptor DAX1. P51843. hit rate 0.99% among 340,000. inhibition, % at 6.75 µM. HEK293 Gal4-DAX1 luciferase reporter, luminescence;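 active = inhibition above the mean over all tested compounds plus 3 SD, cut at about 4.2% in these data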;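 note: 0% = DAX1-transfected cells with DMSO and 100% = empty-vector control cells with DMSO; inhibition shows as a rise in luminescence from relieved DAX1 repression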
# Target sequence (P51843 207-470 limits assumed): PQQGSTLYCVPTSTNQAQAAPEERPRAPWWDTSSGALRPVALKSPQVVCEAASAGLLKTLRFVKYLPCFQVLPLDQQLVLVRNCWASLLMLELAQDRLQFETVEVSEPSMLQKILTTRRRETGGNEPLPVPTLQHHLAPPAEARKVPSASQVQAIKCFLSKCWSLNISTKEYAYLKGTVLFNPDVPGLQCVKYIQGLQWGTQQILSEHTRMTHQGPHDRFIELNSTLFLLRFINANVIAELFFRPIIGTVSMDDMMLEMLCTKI
# DAX1 inh-2 = blocks DAX1 repression of SF-1 activated StAR promoter; HEK293T StAR-luciferase reporter, SF-1/DAX-1 repression relief; inhibition, % at 6.8 µM; hit rate 1.1% among 370,000;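 active = inhibition above the mean over all tested compounds plus 3 SD, cut at about 3.6% in these data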;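 note: 0% = DAX-1 cells with DMSO and 100% = cells lacking DAX-1 with DMSO; higher inhibition means more luminescence from relief of DAX-1 repression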
# ssDAF-12 act = activators of S. stercoralis DAF-12 nuclear receptor | HEK293 ssDAF-12/GRIP1 lit1-tk-luc reporter, luminescence; % of 3 µM dafachronic acid response | activation, % at 6.8 µM | hit rate 1% among 370,000;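 active = activation above the mean over all tested compounds plus 3 SD, cut at about 0.9% in these data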;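 note: 0% = DMSO-only wells and 100% = 3 µM delta7-dafachronic acid wells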
# * marks the source's active call; other numbers are inactive results; nt = not tested or not shown.
SMILES,SMARCA2 activ,hgDAF-12 ag,hcDAF-12 act,DAX1 inh-1,DAX1 inh-2,ssDAF-12 act
COc1ccc(C2C(C(=O)NCC3CCCO3)CCC(=O)N2c2ccc3c(c2)OCO3)cc1 (stereo not drawn),1,-2,-1,4.4*,1,-1
COCCN(CCOC)C(=O)c1cc2sc3ccccc3c2s1,1,3,1,0,0,-2
CC1=CC(C)=Nc2ccccc2N1,6,11*,5.6*,1,3,2.1*
Nn1c(SCc2ccccc2)nc2c(cnn2-c2ccccc2)c1=O,0,2,2,0,1,-1
CCCCc1nnn2c1C1c3cc(Br)ccc3CCN1C(=O)C2 (stereo not drawn),2,-1,-3,nt,-1,-1
CCN1CCN(Cc2ccc(NC(=O)c3cccc(-c4ccc5nc(NC(=O)C6CC6)sc5n4)c3)cc2C(F)(F)F)CC1,2,0,0,nt,-3,-2
Clc1ccc(CONc2ncnc3nonc23)c(Cl)c1,2,11*,1,2,2,-1
COc1ccc(CNC(=O)N(C)C[C@@H]2OCc3ccccc3-c3c(n(C)c4ccccc34)C(=O)N([C@@H](C)CO)C[C@@H]2C)cc1,-4,-2,-2,nt,-1,-1
C=CCn1c(SCC(C)=O)nc2scc(-c3ccc(C)o3)c2c1=O,5,5,1,4.7*,1,-1
CC(=O)Nc1ccc(C(=O)N/N=C/c2ccccc2OCc2ccccc2)cc1,2,7,-1,4.3*,0,-1
CN(C)c1ccc(Cl)cc1N,-3,0,0,5.3*,-1,-1
COc1ccc(C2Nc3ccccc3C(=O)N2c2ccccc2)cc1CN1CCOCC1 (stereo not drawn),1,0,1,6.1*,-1,-1
Nc1nc2ccccc2n1/N=C/c1ccc(Br)cc1,5,12*,3,1,2,0
CCC(=O)N=c1sc2cc(F)cc(F)c2n1C,1,6,6.1*,0,-1,0
CCSc1nnc(NC(=O)c2cc(C)nc3ccccc23)s1,-1,0,0,0,-1,-1
CC(Cl)C(=O)N1CCC(C(=O)NCC2COc3ccccc3O2)CC1 (stereo not drawn),-3,3,0,nt,0,-1
CCCN1CCS(=O)(=O)N(Cc2cn(Cc3ccccc3)nn2)C(C(=O)OC)C1 (stereo not drawn),4,-3,0,nt,0,-1
CCCC(=O)OC12CCCN(C1)/C(=C/c1cccc(N(C)C)c1)C2 (stereo not drawn),-3,1,-1,nt,0,-1
Cn1c(/N=C/c2cccs2)nc2ccccc21,6,4,5.8*,0,0,0
O=C(c1ccccc1)c1nn(-c2ccc(Cl)cc2)cc1C(=O)c1cc2ccccc2oc1=O,-4,-1,4,1,1,1.1*
CN1CCCCC(NC(=O)c2cccs2)C1=O (stereo not drawn),1,-1,-2,nt,0,-1
CC(=O)Cn1cnc2sc(-c3ccccc3)cc2c1=O,3,11*,3,1,2,-1
Cc1ccc(Sc2c(C)[nH]n(C(C)(C)C)c2=O)cc1,3,0,-1,3,-1,-1
Cc1ccc(-n2nnc(-c3cc4ccccc4nc3Cl)n2)cc1,3,2,5,3,0,1.4*
CCN(CC)C(=O)Cn1c2ccccc2c2nc3n(c(=O)c21)CCS3,nt,-2,0,nt,nt,-1
Cc1ccc(S(=O)(=O)N2c3ccc(F)cc3C[C@H]2CSc2ccccc2)cc1,nt,0,-2,nt,nt,-1
COC(=O)c1cc(S(=O)(=O)N2CCCN(C(C)=O)CC2)cn1C,0,1,0,nt,-1,-1
Cc1cc(C)nc(NC(=O)Nc2ccc3c(c2)OCO3)c1,3,11*,4,3,1,-1
Cn1cc(C(=O)N2CCN(c3ccccc3)CC2)c(=O)c2cc(S(=O)(=O)N3CCOCC3)ccc21,-2,1,4,1,0,-1
